# Assay results taken from PubChem BioAssay (EPA / NIEHS).
# Inconclusive results are not listed. Calls of active or inactive are those of the source. The calls were made as follows: active = hit-call score of the fitted dose curve at least 0.9, where 1 is the maximum; inconclusive = response in the unintended direction; inactive = score below 0.9.
# Assays:
# [1] = system: guinea pig Leukotriene B4 Receptor (LTB4), gene 100379538; experiment: NVS_GPCR_gLTB4: NovaScreen (NVS) G Protein-Coupled Receptor Assay for guinea pig Leukotriene B4 Receptor (LTB4) (AID 2283247)
# Summary of the method: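 Radioligand displacement on guinea pig spleen membranes, filter-based scintillation counting 2 h after dosing. Primary duplicate single point at 25 uM; hits over threshold (e.g. 30% inhibition) run in concentration-response up to 50 uM, DMSO baseline.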
# [2] = biological target: human Serotonin, 5-Hydroxytryptamine Receptor 6 (5HT6), HTR6 (gene 3362) (UniProt P50406); experiment: NVS_GPCR_h5HT6: NovaScreen (NVS) G Protein-Coupled Receptor Assay for human Serotonin, 5-Hydroxytryptamine Receptor 6 (5HT6) (AID 2283253)
# Summary of the method: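 Radioligand binding to 5HT6 in HEK293-derived membranes, cell-free, 1 h after dosing; bound ligand measured by filter-based scintillation counting. Primary screen in duplicate at 25 uM; actives retested in concentration series.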
# [3] = biological target: human Adenosine A1 Receptor (AdoRA1), ADORA1 (gene 134) (UniProt P30542); experiment: NVS_GPCR_hAdoRA1: NovaScreen (NVS) G Protein-Coupled Receptor Assay for human Adenosine A1 Receptor (AdoRA1) (AID 2283254)
# Summary of the method: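 Each chemical is first tested twice at 25 uM, actives later in dilution series, against a radioligand bound to human cortex membranes; after 1 h, filter-retained counts are compared with DMSO controls, lower signal indicating displacement.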
# [4] = biological target: human Serotonin, 5-Hydroxytryptamine Receptor 7 (5HT7), HTR7 (gene 3363) (UniProt P34969); experiment: NVS_GPCR_h5HT7: NovaScreen (NVS) G Protein-Coupled Receptor Assay for human Serotonin, 5-Hydroxytryptamine Receptor 7 (5HT7) (AID 2283255);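 also: hits reduce specific radioligand binding relative to DMSO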
# Summary of the method: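 Radioligand displacement on membranes from CHO cells expressing human 5HT7, 1 h incubation, filter-based scintillation counting. Primary screen used a single 25 uM concentration in duplicate; actives were followed up in concentration series.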
# [5] = biological target: Type-1 angiotensin II receptor (Homo sapiens) (UniProt P30556); experiment: NVS_GPCR_hAT1: NovaScreen (NVS) G Protein-Coupled Receptor Assay for human Angiotensin II receptor type 1 (AT1) (AID 2283263)
# Summary of the method: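 Membranes from KAN-TS cells; radioligand competitive displacement, 3 h, filtration and scintillation counting. Single-point duplicate screen at 25 uM, then concentration-response up to 50 uM for hits; loss of signal fitted versus DMSO.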
# [6] = biological target: human Endothelin Receptor Type B (ETB), EDNRB (gene 1910) (UniProt P24530); experiment: NVS_GPCR_hETB: NovaScreen (NVS) G Protein-Coupled Receptor Assay for human Endothelin Receptor Type B (ETB) (AID 2283267)
# Summary of the method: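 Human astrocytoma cell membranes; radioligand competitive binding read by filter scintillation counting 4 hours after dosing. Single-concentration duplicate screen at 25 uM, then singleton concentration-response up to 50 uM; loss of signal versus DMSO.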
# [7] = biological target: human Serotonin, 5-Hydroxytryptamine Receptor 2A (5HT2A), HTR2A (gene 3356) (UniProt P28223); experiment: NVS_GPCR_h5HT2A: NovaScreen (NVS) G Protein-Coupled Receptor Assay for human Serotonin, 5-Hydroxytryptamine Receptor 2A (5HT2A) (AID 2283249)
# Summary of the method: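 Human cortex membranes, cell-free radioligand binding; filter-based scintillation read 1.5 h after dosing. Duplicate screen at 25 uM first; displacement of specific binding (loss of signal) versus DMSO.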
# [8] = biological target: human Serotonin, 5-Hydroxytryptamine Receptor 5A (5HT5A), HTR5A (gene 3361) (UniProt P47898); experiment: NVS_GPCR_h5HT5A: NovaScreen (NVS) G Protein-Coupled Receptor Assay for human Serotonin, 5-Hydroxytryptamine Receptor 5A (5HT5A) (AID 2283251)
# Summary of the method: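 Cell-free radioligand displacement binding on HEK293-derived membrane protein, 1 h incubation, filter-based scintillation counting. Primary screen in duplicate at 25 uM, actives followed in concentration series; loss of signal fitted versus DMSO.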
# [9] = biological target: human Adrenergic, Alpha 2c Receptor (Adra2C), ADRA2C (gene 152) (UniProt P18825); experiment: NVS_GPCR_hAdra2C: NovaScreen (NVS) G Protein-Coupled Receptor Assay for human Adrenergic, Alpha 2c Receptor (Adra2C) (AID 2283259)
# Summary of the method: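 Radioligand binding on Sf9-expressed receptor membranes, 1 h after chemical dosing, filter-based scintillation read-out. Loss of binding fitted positively versus DMSO; primary duplicate screen at 25 uM, actives retested in concentration series.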
# [10] = biological target: human Dopamine Receptor D2 (DRD2), DRD2 (gene 1813) (UniProt P14416); experiment: NVS_GPCR_hDRD2s: NovaScreen (NVS) G Protein-Coupled Receptor Assay for human Dopamine Receptor D2 (DRD2) (AID 2283266)
# Summary of the method: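 Radioligand displacement used human DRD2 membranes extracted from CHO cells and was read by filter-based scintillation counting after 1.5 hours. Primary screening was in duplicate at 25 uM. Loss of signal versus DMSO was fitted, with concentration series in follow-up.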
# [11] = biological target: human Histamine 1 Receptor (H1), HRH1 (gene 3269) (UniProt P35367); experiment: NVS_GPCR_hH1: NovaScreen (NVS) G Protein-Coupled Receptor Assay for human Histamine 1 Receptor (H1) (AID 2283268)
# Summary of the method: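 Cell-free radioligand displacement at human H1 receptor, 1 h, filter scintillation counting; primary screen 25 uM in duplicate, hits in concentration series; loss of binding fitted vs DMSO.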
# [12] = biological target: D(1A) dopamine receptor (Homo sapiens) (UniProt P21728); experiment: NVS_GPCR_hDRD1: NovaScreen (NVS) G Protein-Coupled Receptor Assay for human Dopamine Receptor D1 (DRD1) (AID 2283269)
# Summary of the method: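 Extracted HEK293 DRD1 is incubated 1 h with compound and a tritiated or iodinated radioligand, then filtered and counted. Screening runs 25 uM in duplicate with on-plate positive and negative controls.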
# [13] = biological target: human Adenosine A2a Receptor (AdoRA2a), ADORA2A (gene 135) (UniProt P29274); experiment: NVS_GPCR_hAdoRA2a: NovaScreen (NVS) G Protein-Coupled Receptor Assay for human Adenosine A2a Receptor (AdoRA2a) (AID 2283256)
# Summary of the method: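 Cell-free radioligand binding on membranes from HEK293 expressing the receptor; competitive displacement read 1.5 h after dosing by filter-based scintillation counting. Primary screen in duplicate at 25 uM; actives followed in concentration series, with DMSO as baseline.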
# [14] = system: bovine Histamine 1 Receptor (H1), gene 281231; experiment: NVS_GPCR_bH1: NovaScreen (NVS) G Protein-Coupled Receptor Assay for bovine Histamine 1 Receptor (H1) (AID 2283246)
# Summary of the method: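 Radioligand displacement on bovine cerebellar membranes, 1 h after dosing, filter-based scintillation read-out; loss of signal vs DMSO. Duplicate single-concentration screen at 25 uM, then concentration-response up to 50 uM for hits.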
# [15] = biological target: human Adrenergic, Beta 3 Receptor (Adrb3), ADRB3 (gene 155) (UniProt P13945); experiment: NVS_GPCR_hAdrb3: NovaScreen (NVS) G Protein-Coupled Receptor Assay for human Adrenergic, Beta 3 Receptor (Adrb3) (AID 2283262)
# Summary of the method: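 Membranes from SK-N-MC cells pretreated with isoproterenol and 8-bromo-cAMP were used in a radioligand competitive displacement binding assay. Binding was read by filter-based scintillation counting 1 hour after dosing. Primary screening was in duplicate at 25 uM, with concentration series in follow-up.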
# [16] = biological target: human Endothelin Receptor Type A (ETA), EDNRA (gene 1909) (UniProt P25101); experiment: NVS_GPCR_hETA: NovaScreen (NVS) G Protein-Coupled Receptor Assay for human Endothelin Receptor Type A (ETA) (AID 2283265)
# Summary of the method: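 Cell-free radioligand displacement using SH-SY5Y-derived protein, 3 h incubation, filter-based scintillation counting. Primary screen in duplicate at 25 uM; actives then run in concentration-response up to 50 uM; loss of binding fitted versus DMSO.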
# [17] = biological target: guinea pig Leukotriene D4 Receptor (LTD4), CYSLTR1 (gene 100135514) (UniProt Q2NNR5); experiment: NVS_GPCR_gLTD4: NovaScreen (NVS) G Protein-Coupled Receptor Assay for guinea pig Leukotriene D4 Receptor (LTD4) (AID 2283248)
# Summary of the method: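 Radioligand displacement on guinea pig lung membranes, 1 h incubation, filtration and scintillation counting; DMSO as negative control. Duplicate 25 uM primary screen, then singleton concentration-response up to 50 uM.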
# [18] = biological target: human Adrenergic, Beta 1 Receptor (Adrb1), ADRB1 (gene 153) (UniProt P08588); experiment: NVS_GPCR_hAdrb1: NovaScreen (NVS) G Protein-Coupled Receptor Assay for human Adrenergic, Beta 1 Receptor (Adrb1) (AID 2283258)
# Summary of the method: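 Cell-free radioligand displacement on receptor from human neuroepithelioma cells; 2 h after dosing, filter-based scintillation counting. Primary screen in duplicate at 25 uM, actives retested in concentration series; loss of signal vs DMSO baseline.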
# [19] = biological target: Beta-2 adrenergic receptor (Homo sapiens) (UniProt P07550); experiment: NVS_GPCR_hAdrb2: NovaScreen (NVS) G Protein-Coupled Receptor Assay for human Adrenergic, Beta 2 Receptor (Adrb2) (AID 2283261)
# Summary of the method: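 Filter-based radioligand binding using receptor prepared from CHO cells, 1 h incubation, scintillation counting. Primary screen in duplicate at 25 uM, actives retested in concentration series; loss of binding relative to DMSO.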
# [20] = biological target: human Dopamine Receptor D4.4 (DRD4.4), DRD4 (gene 1815) (UniProt P21917); experiment: NVS_GPCR_hDRD4.4: NovaScreen (NVS) G Protein-Coupled Receptor Assay for human Dopamine Receptor D4.4 (DRD4.4) (AID 2283264)
# Summary of the method: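 Radioligand displacement on human DRD4.4 from CHO-derived membranes, 1 hour incubation, bound counts read by filtration and scintillation. Primary screen in duplicate at 25 uM; actives followed up in concentration series.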
# Sequence of human Adenosine A1 Receptor (AdoRA1), ADORA1 (gene 134) (P30542 whole entry, looked up): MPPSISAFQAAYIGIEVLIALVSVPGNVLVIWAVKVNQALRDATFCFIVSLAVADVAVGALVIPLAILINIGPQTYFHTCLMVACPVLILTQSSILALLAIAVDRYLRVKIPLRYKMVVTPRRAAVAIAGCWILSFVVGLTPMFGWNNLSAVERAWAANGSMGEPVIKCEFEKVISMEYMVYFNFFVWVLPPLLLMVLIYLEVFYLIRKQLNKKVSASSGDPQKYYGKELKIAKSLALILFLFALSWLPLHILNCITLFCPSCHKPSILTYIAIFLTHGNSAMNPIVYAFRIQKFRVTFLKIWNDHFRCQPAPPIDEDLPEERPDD
# Sequence of human Serotonin, 5-Hydroxytryptamine Receptor 7 (5HT7), HTR7 (gene 3363) (P34969 whole entry, looked up): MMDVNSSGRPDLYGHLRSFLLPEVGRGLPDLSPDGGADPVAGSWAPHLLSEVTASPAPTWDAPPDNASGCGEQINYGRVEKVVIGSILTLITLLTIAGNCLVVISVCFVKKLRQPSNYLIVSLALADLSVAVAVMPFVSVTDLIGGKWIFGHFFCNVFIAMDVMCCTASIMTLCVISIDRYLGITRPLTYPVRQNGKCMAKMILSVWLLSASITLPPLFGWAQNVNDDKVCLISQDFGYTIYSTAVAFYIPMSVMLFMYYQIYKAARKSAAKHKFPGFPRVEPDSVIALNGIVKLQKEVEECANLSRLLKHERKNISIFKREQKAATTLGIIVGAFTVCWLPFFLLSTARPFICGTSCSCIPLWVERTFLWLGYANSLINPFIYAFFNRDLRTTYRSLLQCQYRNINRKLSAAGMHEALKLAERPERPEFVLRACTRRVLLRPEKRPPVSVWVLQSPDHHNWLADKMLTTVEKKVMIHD
# Sequence of human Serotonin, 5-Hydroxytryptamine Receptor 6 (5HT6), HTR6 (gene 3362) (P50406 whole entry, looked up): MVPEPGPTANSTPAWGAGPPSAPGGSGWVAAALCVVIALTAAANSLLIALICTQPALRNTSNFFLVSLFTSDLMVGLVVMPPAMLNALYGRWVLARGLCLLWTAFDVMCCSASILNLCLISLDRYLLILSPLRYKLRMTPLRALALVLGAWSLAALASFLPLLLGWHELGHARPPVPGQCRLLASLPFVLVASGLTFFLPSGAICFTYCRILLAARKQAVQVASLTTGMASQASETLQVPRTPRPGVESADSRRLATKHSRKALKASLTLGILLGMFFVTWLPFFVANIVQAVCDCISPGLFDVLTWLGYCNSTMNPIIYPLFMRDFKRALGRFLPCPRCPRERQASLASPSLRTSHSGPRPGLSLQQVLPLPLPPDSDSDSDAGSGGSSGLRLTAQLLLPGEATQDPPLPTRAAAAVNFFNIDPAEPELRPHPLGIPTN
# Sequence of human Adrenergic, Beta 3 Receptor (Adrb3), ADRB3 (gene 155) (P13945 whole entry, looked up): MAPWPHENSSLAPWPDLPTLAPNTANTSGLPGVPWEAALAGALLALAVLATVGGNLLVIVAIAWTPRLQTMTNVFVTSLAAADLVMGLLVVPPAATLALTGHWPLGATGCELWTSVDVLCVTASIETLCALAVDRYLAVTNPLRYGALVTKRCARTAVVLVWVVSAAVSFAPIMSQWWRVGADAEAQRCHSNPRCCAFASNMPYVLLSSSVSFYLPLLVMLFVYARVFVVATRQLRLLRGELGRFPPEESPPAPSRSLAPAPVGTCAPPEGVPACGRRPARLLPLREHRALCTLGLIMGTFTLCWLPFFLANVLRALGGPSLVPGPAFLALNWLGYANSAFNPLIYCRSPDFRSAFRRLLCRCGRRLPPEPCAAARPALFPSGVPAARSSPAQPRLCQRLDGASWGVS
# Sequence of human Adenosine A2a Receptor (AdoRA2a), ADORA2A (gene 135) (P29274 whole entry, looked up): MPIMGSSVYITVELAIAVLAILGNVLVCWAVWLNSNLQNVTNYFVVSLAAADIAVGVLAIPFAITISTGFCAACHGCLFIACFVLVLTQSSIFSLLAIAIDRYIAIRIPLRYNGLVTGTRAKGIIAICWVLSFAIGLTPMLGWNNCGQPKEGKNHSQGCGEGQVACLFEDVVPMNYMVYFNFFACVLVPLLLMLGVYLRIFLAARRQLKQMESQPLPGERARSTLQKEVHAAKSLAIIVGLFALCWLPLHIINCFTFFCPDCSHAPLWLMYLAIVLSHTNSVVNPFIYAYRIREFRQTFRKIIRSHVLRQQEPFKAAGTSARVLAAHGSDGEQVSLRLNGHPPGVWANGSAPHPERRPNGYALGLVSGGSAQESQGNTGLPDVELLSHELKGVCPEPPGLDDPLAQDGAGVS
# Sequence of human Dopamine Receptor D2 (DRD2), DRD2 (gene 1813) (P14416 whole entry, looked up): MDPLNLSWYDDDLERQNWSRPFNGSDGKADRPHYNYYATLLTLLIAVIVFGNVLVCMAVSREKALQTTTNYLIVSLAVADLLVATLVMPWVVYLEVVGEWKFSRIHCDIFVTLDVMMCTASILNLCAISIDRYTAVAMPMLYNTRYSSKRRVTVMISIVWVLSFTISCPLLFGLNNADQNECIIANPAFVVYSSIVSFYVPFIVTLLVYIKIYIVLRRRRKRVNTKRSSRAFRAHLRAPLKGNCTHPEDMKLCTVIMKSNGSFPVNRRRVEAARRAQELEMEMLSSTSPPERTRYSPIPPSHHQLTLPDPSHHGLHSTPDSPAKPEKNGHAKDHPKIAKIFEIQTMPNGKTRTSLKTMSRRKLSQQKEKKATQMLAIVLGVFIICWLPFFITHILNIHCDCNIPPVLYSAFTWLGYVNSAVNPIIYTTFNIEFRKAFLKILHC
# Sequence of human Adrenergic, Alpha 2c Receptor (Adra2C), ADRA2C (gene 152) (P18825 whole entry, looked up): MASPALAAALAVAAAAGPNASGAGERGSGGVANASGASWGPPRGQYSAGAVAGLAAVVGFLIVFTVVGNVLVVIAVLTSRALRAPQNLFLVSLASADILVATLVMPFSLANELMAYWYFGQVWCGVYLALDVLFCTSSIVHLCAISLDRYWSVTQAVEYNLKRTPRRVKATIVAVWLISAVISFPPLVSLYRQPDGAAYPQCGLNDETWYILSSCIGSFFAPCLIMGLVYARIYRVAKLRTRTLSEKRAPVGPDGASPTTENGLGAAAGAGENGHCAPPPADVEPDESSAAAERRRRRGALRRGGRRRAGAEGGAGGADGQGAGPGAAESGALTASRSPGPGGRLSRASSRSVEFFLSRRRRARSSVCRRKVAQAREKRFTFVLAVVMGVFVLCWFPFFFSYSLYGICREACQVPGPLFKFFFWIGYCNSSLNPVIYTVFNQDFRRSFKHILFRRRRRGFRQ
# Sequence of human Serotonin, 5-Hydroxytryptamine Receptor 2A (5HT2A), HTR2A (gene 3356) (P28223 whole entry, looked up): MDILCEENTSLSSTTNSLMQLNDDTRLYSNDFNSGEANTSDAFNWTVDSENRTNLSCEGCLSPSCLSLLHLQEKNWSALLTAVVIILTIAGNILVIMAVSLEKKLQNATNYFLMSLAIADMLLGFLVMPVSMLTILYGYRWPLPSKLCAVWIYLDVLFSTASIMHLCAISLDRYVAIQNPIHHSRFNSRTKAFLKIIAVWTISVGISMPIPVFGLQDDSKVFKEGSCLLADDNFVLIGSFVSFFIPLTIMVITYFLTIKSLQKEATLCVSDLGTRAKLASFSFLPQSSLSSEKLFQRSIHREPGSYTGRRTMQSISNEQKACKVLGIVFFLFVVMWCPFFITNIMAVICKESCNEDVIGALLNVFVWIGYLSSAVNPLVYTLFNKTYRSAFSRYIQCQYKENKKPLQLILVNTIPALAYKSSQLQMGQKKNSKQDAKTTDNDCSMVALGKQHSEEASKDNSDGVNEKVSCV
# Sequence of D(1A) dopamine receptor (Homo sapiens) (P21728 whole entry, looked up): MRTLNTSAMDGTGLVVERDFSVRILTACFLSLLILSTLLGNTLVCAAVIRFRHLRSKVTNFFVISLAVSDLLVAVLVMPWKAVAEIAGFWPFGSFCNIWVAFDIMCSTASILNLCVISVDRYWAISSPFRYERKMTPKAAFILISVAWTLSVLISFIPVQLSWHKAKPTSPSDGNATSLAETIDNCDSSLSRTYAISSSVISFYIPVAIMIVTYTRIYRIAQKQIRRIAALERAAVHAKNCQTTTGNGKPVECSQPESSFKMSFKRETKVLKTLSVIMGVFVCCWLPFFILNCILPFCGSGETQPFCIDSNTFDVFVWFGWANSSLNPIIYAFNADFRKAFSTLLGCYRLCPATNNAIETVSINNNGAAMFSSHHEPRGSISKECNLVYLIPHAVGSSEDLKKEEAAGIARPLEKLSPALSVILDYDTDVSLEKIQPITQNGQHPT
# Sequence of human Endothelin Receptor Type A (ETA), EDNRA (gene 1909) (P25101 whole entry, looked up): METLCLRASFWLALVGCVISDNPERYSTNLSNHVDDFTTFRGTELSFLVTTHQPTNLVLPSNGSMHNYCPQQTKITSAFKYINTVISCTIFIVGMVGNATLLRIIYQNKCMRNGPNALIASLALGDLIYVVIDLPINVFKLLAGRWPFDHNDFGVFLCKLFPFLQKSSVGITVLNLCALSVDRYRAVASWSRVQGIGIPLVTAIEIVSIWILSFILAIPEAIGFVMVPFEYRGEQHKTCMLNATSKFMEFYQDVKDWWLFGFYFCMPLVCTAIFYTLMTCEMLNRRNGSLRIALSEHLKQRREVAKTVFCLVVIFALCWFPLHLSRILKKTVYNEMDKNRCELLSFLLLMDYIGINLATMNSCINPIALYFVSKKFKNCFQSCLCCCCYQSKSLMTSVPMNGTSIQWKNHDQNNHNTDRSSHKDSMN
# Sequence of human Histamine 1 Receptor (H1), HRH1 (gene 3269) (P35367 whole entry, looked up): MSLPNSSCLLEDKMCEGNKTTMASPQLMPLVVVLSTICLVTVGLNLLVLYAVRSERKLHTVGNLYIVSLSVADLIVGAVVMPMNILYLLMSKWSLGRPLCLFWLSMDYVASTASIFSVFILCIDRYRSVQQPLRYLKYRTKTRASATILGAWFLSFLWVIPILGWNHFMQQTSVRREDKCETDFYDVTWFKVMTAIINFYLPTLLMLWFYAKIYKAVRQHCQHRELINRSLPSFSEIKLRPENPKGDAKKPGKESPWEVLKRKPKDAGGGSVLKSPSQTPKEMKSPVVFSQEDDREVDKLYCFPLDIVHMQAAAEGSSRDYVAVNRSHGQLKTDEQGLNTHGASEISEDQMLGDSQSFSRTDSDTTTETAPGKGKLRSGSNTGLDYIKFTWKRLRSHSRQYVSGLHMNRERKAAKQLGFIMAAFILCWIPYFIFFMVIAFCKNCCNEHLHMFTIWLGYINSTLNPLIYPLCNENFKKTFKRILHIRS
structure (smiles),measurement,setting,value
CN(C[C@@H](CC[N+]12CCC(C3CCCCC3)(CC1)CC2)c1ccc(Cl)c(Cl)c1)C(=O)c1cc(C(F)(F)F)cc(C(F)(F)F)c1,AC50,[1],0.166 µM (active)
same,AC50,[2],10.5 µM (active)
same,AC50,[3],16.7 µM (active)
same,AC50,[4],1.53 µM (active)
same,AC50,[5],33.1 µM (active)
same,outcome,[6],inactive
COc1ccc2cc(S(=O)(=O)N[C@H](CC(=O)N[C@H](Cc3ccc(CN4[C@H](C)CCC[C@@H]4C)cc3)C(=O)N(C)C(C)C)c3ccc4c(c3)OCO4)ccc2c1,AC50,[7],7.94 µM (active)
same,outcome,[8],inactive
same,outcome,[4],inactive
same,AC50,[9],5.22 µM (active)
same,outcome,[10],inactive
same,AC50,[11],17.8 µM (active)
same,AC50,[12],30.2 µM (active)
CCCCCCCCCC(=O)O,outcome,[1],inactive
same,outcome,[3],inactive
same,outcome,[4],inactive
same,outcome,[13],inactive
COc1cccc([C@H](O)C2CCN(CCc3ccc(F)cc3)CC2)c1OC,AC50,[14],5.41 µM (active)
same,outcome,[3],inactive
same,AC50,[4],0.395 µM (active)
same,outcome,[15],inactive
same,outcome,[16],inactive
CC[C@H](NC(=O)c1cc(F)ccc1NS(=O)(=O)c1cccc2cccnc12)c1ccccc1,AC50,[1],0.206 µM (active)
same,outcome,[17],inactive
same,AC50,[2],1.31 µM (active)
CCCOC(=O)c1cc(O)c(O)c(O)c1,outcome,[1],inactive
same,AC50,[3],14.4 µM (active)
CCOC(=O)O[C@H](C)OC(=O)c1ccc2c(c1)cc(C(=O)NC1CCN(C(C)C)CC1)n2Cc1cc(-c2ccc(Cl)s2)on1,AC50,[7],23.6 µM (active)
same,AC50,[8],6.7 µM (active)
same,AC50,[2],7.12 µM (active)
same,AC50,[3],15.9 µM (active)
same,AC50,[4],2.12 µM (active)
same,AC50,[13],10.2 µM (active)
same,AC50,[18],6.33 µM (active)
same,AC50,[9],2.01 µM (active)
same,AC50,[19],12.9 µM (active)
same,AC50,[15],20 µM (active)
same,AC50,[20],20.9 µM (active)
same,AC50,[16],14.3 µM (active)
same,AC50,[10],3.6 µM (active)
same,AC50,[11],7.84 µM (active)
same,AC50,[12],1.75 µM (active)
